According to publication PMC7862700, “An all-to-all approach to the identification of sequence-specific readers for epigenetic DNA modifications on cytosine”:

Tests used:
Assay in all cases: DAPPL (digital affinity profiling via proximity ligation, sequencing); 10 mM Tris-HCl pH 7.5, 50 mM NaCl, 1 mM DTT, 4% glycerol, room temperature, 30 min; GST-TFs on glutathione beads, 16-mer random dsDNA library, 0.1% formaldehyde crosslink after washing; high values mean tight binding
Settings in all cases: protein: recombinant; tags: N-terminal GST; dsDNA, one strand shown
[1] = molecular target: T1, FLI1 (Homo sapiens, UniProt Q01543 1-452)
T1 sequence: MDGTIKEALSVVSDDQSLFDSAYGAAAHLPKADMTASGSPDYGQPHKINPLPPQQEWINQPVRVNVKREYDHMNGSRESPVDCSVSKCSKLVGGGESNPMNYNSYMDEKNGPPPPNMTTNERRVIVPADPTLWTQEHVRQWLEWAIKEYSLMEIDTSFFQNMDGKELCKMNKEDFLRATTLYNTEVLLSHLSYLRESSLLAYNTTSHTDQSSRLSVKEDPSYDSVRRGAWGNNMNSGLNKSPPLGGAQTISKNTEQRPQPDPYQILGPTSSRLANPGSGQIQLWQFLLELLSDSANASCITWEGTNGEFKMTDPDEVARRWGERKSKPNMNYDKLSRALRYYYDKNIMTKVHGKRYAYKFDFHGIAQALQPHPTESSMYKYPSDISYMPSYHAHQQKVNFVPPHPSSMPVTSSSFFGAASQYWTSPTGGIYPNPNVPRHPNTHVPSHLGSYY
Outline: (§1)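 Pools were built from human transcription factors expressed in yeast as GST fusions, captured on glutathione beads and DNA-barcoded, along with a tag-only sample. Incubation with 200 nmole of a 16-mer random double-stranded DNA library lasted 30 min at room temperature in Tris/NaCl/DTT/glycerol buffer, and was followed by washing, 0.1% formaldehyde crosslinking, proximity ligation, PCR amplification and Illumina NextSeq500 sequencing. Binding signal is the quotient of each hexamer's read frequency for a factor and its frequency for the tag-only sample.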

[2] = molecular target: T2, ELK1 (Homo sapiens, UniProt P19419 1-428)
T2 sequence: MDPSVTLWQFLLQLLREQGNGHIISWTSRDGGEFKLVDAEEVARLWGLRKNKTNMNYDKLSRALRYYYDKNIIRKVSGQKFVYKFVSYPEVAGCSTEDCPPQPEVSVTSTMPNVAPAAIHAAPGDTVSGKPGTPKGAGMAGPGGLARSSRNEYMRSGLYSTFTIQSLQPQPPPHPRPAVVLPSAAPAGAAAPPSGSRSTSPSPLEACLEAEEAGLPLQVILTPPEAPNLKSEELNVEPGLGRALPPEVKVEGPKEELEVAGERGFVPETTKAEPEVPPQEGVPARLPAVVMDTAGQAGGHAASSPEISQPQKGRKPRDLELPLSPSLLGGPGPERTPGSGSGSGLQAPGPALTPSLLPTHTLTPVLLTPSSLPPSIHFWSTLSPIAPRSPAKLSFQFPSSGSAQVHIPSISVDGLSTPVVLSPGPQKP
Outline: as §1

[3] = molecular target: T3, GABPA (Homo sapiens, UniProt Q06546 1-454)
T3 sequence: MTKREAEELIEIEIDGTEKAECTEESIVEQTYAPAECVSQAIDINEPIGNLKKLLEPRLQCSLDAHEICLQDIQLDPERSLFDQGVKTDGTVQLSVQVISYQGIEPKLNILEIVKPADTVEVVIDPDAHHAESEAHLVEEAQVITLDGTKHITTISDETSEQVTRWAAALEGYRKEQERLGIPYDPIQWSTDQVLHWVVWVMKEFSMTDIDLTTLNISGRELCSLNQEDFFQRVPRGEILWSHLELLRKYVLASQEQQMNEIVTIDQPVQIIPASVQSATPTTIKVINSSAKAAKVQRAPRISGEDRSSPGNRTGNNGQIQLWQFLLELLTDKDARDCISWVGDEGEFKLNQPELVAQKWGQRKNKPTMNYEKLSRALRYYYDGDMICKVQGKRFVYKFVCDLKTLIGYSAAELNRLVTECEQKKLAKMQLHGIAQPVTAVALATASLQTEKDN
Outline: as §1

[4] = molecular target: T4, ERG (Homo sapiens, UniProt P11308 1-479)
T4 sequence: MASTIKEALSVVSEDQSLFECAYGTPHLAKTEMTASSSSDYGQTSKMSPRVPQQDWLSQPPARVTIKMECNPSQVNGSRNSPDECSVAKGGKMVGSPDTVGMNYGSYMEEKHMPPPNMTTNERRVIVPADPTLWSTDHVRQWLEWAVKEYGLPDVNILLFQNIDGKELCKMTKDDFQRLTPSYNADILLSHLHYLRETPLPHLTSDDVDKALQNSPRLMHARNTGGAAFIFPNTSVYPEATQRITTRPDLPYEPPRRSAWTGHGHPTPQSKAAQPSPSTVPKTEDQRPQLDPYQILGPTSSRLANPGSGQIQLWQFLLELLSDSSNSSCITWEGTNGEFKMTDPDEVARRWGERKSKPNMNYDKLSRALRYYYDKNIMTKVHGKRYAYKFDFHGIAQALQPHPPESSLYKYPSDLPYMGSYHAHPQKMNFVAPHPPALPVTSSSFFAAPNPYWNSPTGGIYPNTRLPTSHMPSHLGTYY
Outline: as §1

[5] = molecular target: ELF1 (Homo sapiens, UniProt P32519 1-619)
Chain of ELF1 (P32519 whole entry): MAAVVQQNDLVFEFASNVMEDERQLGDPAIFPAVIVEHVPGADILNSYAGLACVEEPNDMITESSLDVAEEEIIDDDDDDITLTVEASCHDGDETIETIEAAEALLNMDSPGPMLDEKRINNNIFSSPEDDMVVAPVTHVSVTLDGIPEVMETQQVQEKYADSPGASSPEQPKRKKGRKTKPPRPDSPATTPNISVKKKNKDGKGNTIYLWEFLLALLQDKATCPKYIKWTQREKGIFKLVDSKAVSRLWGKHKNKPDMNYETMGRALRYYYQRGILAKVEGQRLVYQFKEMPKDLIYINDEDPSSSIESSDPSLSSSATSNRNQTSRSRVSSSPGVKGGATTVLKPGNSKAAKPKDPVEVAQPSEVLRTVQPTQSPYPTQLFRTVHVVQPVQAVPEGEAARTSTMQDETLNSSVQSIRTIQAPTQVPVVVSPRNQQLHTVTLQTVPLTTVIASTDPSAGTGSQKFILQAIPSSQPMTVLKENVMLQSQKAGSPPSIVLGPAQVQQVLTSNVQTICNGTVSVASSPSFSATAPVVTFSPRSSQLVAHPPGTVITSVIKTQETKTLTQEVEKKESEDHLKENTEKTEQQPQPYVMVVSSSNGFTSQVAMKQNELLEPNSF
Outline: as §1

[6] = molecular target: T5, EHF (Homo sapiens, UniProt Q9NZC4 1-300)
T5 sequence: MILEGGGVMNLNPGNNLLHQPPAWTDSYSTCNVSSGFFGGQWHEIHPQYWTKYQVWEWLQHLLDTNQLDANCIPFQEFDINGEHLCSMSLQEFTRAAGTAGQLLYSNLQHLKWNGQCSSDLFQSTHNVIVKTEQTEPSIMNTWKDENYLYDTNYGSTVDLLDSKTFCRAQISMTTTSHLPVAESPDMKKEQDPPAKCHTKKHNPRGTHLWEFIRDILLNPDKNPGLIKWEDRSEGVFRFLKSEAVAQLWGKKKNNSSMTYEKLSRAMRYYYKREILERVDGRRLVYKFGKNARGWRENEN
Outline: as §1

[7] = molecular target: SPI1 (Homo sapiens, UniProt P17947 1-270)
Outline: as §1

[8] = molecular target: SPIB (Homo sapiens, UniProt Q01892 1-262)
Chain of SPIB (Q01892 whole entry): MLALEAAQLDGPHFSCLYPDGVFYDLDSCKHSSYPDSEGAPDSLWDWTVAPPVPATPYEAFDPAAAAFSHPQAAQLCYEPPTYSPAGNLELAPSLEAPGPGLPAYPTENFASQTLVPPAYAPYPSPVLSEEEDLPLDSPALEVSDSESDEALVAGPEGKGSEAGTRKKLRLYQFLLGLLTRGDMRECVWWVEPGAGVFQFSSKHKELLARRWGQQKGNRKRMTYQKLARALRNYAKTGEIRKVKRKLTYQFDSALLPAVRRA
Outline: as §1

[9] = molecular target: T6, ELK3 (Homo sapiens, UniProt P41970 1-407)
T6 sequence: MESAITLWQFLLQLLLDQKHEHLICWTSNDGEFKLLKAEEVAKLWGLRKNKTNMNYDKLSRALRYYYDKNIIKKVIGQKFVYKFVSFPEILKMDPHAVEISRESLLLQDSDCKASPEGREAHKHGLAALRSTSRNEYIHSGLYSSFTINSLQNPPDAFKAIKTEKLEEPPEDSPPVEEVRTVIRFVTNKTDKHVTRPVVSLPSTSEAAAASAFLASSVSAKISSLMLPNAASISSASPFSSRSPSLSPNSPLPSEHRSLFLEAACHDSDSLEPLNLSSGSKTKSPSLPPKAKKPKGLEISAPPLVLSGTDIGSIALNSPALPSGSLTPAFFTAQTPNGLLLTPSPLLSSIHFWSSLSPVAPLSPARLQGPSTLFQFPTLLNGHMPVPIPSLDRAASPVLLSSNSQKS
Outline: as §1

Row | Sequence | binding signal [1] | binding signal [2] | binding signal [3] | binding signal [4] | binding signal [5] | binding signal [6] | binding signal [7] | binding signal [8] | binding signal [9]
1 | ACAAAT | 1.09 fold enrichment (6-mer frequency, TF over GST control) | 1.18 fold enrichment (6-mer frequency, TF over GST control) | 1.12 fold enrichment (6-mer frequency, TF over GST control) | 1.15 fold enrichment (6-mer frequency, TF over GST control) | 1.15 fold enrichment (6-mer frequency, TF over GST control) | 1.19 fold enrichment (6-mer frequency, TF over GST control) | 1.17 fold enrichment (6-mer frequency, TF over GST control) | 1.11 fold enrichment (6-mer frequency, TF over GST control) | 1.14 fold enrichment (6-mer frequency, TF over GST control)
2 | ATGCTA | 1.21 fold enrichment (6-mer frequency, TF over GST control) | 1.2 fold enrichment (6-mer frequency, TF over GST control) | 1.25 fold enrichment (6-mer frequency, TF over GST control) | 1.27 fold enrichment (6-mer frequency, TF over GST control) | 1.23 fold enrichment (6-mer frequency, TF over GST control) | 1.28 fold enrichment (6-mer frequency, TF over GST control) | 1.22 fold enrichment (6-mer frequency, TF over GST control) | 1.21 fold enrichment (6-mer frequency, TF over GST control) | 1.37 fold enrichment (6-mer frequency, TF over GST control)
3 | ACGAAA | 1.2 fold enrichment (6-mer frequency, TF over GST control) | 1.12 fold enrichment (6-mer frequency, TF over GST control) | 1.15 fold enrichment (6-mer frequency, TF over GST control) | 1.14 fold enrichment (6-mer frequency, TF over GST control) | 1.13 fold enrichment (6-mer frequency, TF over GST control) | 1.19 fold enrichment (6-mer frequency, TF over GST control) | 1.14 fold enrichment (6-mer frequency, TF over GST control) | 1.16 fold enrichment (6-mer frequency, TF over GST control) | 1.07 fold enrichment (6-mer frequency, TF over GST control)
4 | CCCTCG | 1.23 fold enrichment (6-mer frequency, TF over GST control) | 1.34 fold enrichment (6-mer frequency, TF over GST control) | 1.38 fold enrichment (6-mer frequency, TF over GST control) | 1.14 fold enrichment (6-mer frequency, TF over GST control) | 1.34 fold enrichment (6-mer frequency, TF over GST control) | 1.24 fold enrichment (6-mer frequency, TF over GST control) | 1.23 fold enrichment (6-mer frequency, TF over GST control) | 1.34 fold enrichment (6-mer frequency, TF over GST control) | 1.15 fold enrichment (6-mer frequency, TF over GST control)
5 | GACCTT | 1.65 fold enrichment (6-mer frequency, TF over GST control) | 1.68 fold enrichment (6-mer frequency, TF over GST control) | 1.65 fold enrichment (6-mer frequency, TF over GST control) | 1.46 fold enrichment (6-mer frequency, TF over GST control) | 1.58 fold enrichment (6-mer frequency, TF over GST control) | 1.46 fold enrichment (6-mer frequency, TF over GST control) | 1.47 fold enrichment (6-mer frequency, TF over GST control) | 1.51 fold enrichment (6-mer frequency, TF over GST control) | 1.55 fold enrichment (6-mer frequency, TF over GST control)
6 | TCTTAA | 1.18 fold enrichment (6-mer frequency, TF over GST control) | 1.13 fold enrichment (6-mer frequency, TF over GST control) | 1.16 fold enrichment (6-mer frequency, TF over GST control) | 1.21 fold enrichment (6-mer frequency, TF over GST control) | 1.23 fold enrichment (6-mer frequency, TF over GST control) | 1.09 fold enrichment (6-mer frequency, TF over GST control) | 1.23 fold enrichment (6-mer frequency, TF over GST control) | 1.23 fold enrichment (6-mer frequency, TF over GST control) | 1.23 fold enrichment (6-mer frequency, TF over GST control)
7 | ACTTTT | 1.43 fold enrichment (6-mer frequency, TF over GST control) | 1.32 fold enrichment (6-mer frequency, TF over GST control) | 1.34 fold enrichment (6-mer frequency, TF over GST control) | 1.21 fold enrichment (6-mer frequency, TF over GST control) | 1.21 fold enrichment (6-mer frequency, TF over GST control) | 1.21 fold enrichment (6-mer frequency, TF over GST control) | 1.26 fold enrichment (6-mer frequency, TF over GST control) | 1.34 fold enrichment (6-mer frequency, TF over GST control) | 1.14 fold enrichment (6-mer frequency, TF over GST control)
